A number with no mark means an inactive call.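 Rule for the calls: active = AUC reduced over 20% with Padj below 0.05 in at least 2 of 3 replicates; inactive = otherwise.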

The test system of this assay is Collinsella aerofaciens. Description: growth AUC relative to DMSO control (median of replicates) (fraction); higher = more growth (less inhibition), active = hit call of the paper. As to conditions: 20 µM; 24 h. The essentials: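 Gut bacterial monocultures were grown anaerobically at 37 °C in mGAM, starting at OD600 0.05, with 20 µM compound (1% DMSO) in round-bottom 96-well plates under pierced gas-permeable seals. OD600 was read hourly for 24 h. Area under the growth curve (minimum OD set to 0) was normalised to the plate median of DMSO controls, or to row and column medians on the industrial chemical plate. The value is the median of three biological replicates grown on separate days.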
For the compound `ClC1C(Cl)C(Cl)C(Cl)C(Cl)C1Cl` (mixture of isomers), the “growth AUC” value was 1.

Take `O=C(O)C1(O)c2ccccc2-c2ccc(Cl)cc21` (stereo not given): the “growth AUC” value is 1.03.

`CCC(CC)Nc1c([N+](=O)[O-])cc(C)c(C)c1[N+](=O)[O-]`: the “growth AUC” value was 0.909.

Regarding `CC(C)(C)c1ccc(CCOc2ncnc3ccccc23)cc1`, the “growth AUC” value was 0.943.

Turning to `CCC(C)(NC(=O)c1cc(Cl)c(C)c(Cl)c1)C(=O)CCl` (stereo not given), the “growth AUC” value was 1.

Regarding `COc1ccc(/C(=C/C(=O)N2CCOCC2)c2ccc(Cl)cc2)cc1OC`, the “growth AUC” value was 0.93.

Regarding `CNC(=O)Oc1cccc2c1OC(C)(C)C2=O`, the “growth AUC” value is 1.01.

Consider `c1coc(-c2nc3ccccc3[nH]2)c1`, for which the “growth AUC” value is 0.945.

Regarding `COP(=O)(OC)SCn1c(=O)oc2cc(Cl)cnc21`, the “growth AUC” value is 1.03.

Take `COC(=O)Nc1nc2ccccc2[nH]1`: the “growth AUC” value was 1.03.

As to `S=C1NCCN1`, the “growth AUC” value is 1.02.

As to `O=c1[nH]c(Cl)c(Cl)cc1Cl`, the “growth AUC” value was 1.01.

`Cc1cccc(C)c1N`: the “growth AUC” value is 0.985.

As for `COP(=O)(OC)Oc1ccc([N+](=O)[O-])cc1`, the “growth AUC” value was 0.948.

`CCOP(=S)(OCC)Oc1ccc2c(C)c(Cl)c(=O)oc2c1`: the “growth AUC” value is 1.

As to `Clc1cc(Cl)c(Cl)cc1Cl`, the “growth AUC” value was 1.01.

Turning to `CCN(CC)c1c([N+](=O)[O-])cc(C(F)(F)F)c(N)c1[N+](=O)[O-]`, the “growth AUC” value was 1.

With `C[C@@H](Oc1ccc(Oc2ccc(C(F)(F)F)cn2)cc1)C(=O)O`, the “growth AUC” value was 0.957.

Consider `CCOP(=S)(Oc1cnc(C(C)(C)C)nc1)OC(C)C` (stereo not given), for which the “growth AUC” value was 1.03.

As for `Oc1ccc(C(c2ccc(O)cc2)(C(F)(F)F)C(F)(F)F)cc1`, the “growth AUC” value is 0.894.

(Values after the supplement of paper PMC12669032.)
